In the supplement of paper PMC7726561:
Over roughly 1,400 sequences, “thermal melting temperature (Tm) of peptide-HLA complex” has its median near 60; the lowest 2% begin near 45. Only a selection was taken, and the lowest values are over-represented in it overall.

molecular target: HLA-B*07:02; experiment: thermal melting temperature (Tm) of peptide-HLA complex; higher = more thermostable pHLA complex; conditions: C1R-B*07:02
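Note: lysates heated 10 min at 37–73 °C, complexes pulled down with pan-HLA I antibody, peptide signal by DIA-MS relative to 37 °C, Tm where half the complex is unfolded.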

Sequence	thermal melting temperature
SPAPRTAL	57.4 °C
SPRALTQPLGL	61.2 °C
SPYPGLRLISL	62.1 °C
FPKNIFAEL	62.8 °C
FDPALLEF	42.6 °C
TPQGFRSTL	60 °C
APSGTRVVQVL	41.4 °C
VPQESRFNL	57.1 °C
HPVVSSVPL	57.8 °C
GSISRIYL	41.4 °C
GPRNVLLFL	55.1 °C
VIAPVRAVL	59.2 °C
RPAAGFVAGL	57 °C
SPIYISRII	58.8 °C
LPWASTHSL	58.1 °C
YPARYRPTAL	58.2 °C
